Assay outcomes: PubChem, several laboratories
In the library only some 2.9% were active in any assay of this set; here they are far more common.
FAS TE block – inhibitors of human fatty acid synthase thioesterase domain | P49327 | recombinant FAS-TE, OMFH fluorogenic substrate, fluorescence endpoint | inhibition, % at 15 µM | hit rate 0.67% among 360,000;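 active = compounds whose normalised, plate-corrected inhibition of enzyme fluorescence in the single-dose primary screen is 50% or more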;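 note: 0% = DMSO with enzyme and 100% = substrate without enzyme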
SMARCA2 activ – SMARCA2 function activation, primary screen; MG213 cells, MMTV-luciferase reporter, dexamethasone, overnight; hit rate 1% among 370,000; activation, % at 9.1 µM; in the data active = activation above about 7.8%;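 note: 0% = vehicle wells and 100% = reference activator wells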
GAA850 FXN act – activators of GAA850 frataxin (FXN) promoter. HEK293 lucGAA850 FXN promoter luciferase reporter, 24 h; percent of 10 µM SAHA response. activation, % at 6 µM. hit rate 0.56% among 360,000. AID 540364;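 active = activation above the average of all compounds screened plus 3 SD, cutoff fixed separately per campaign, cut at about 7.5% in these data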;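 note: 0% = DMSO wells and 100% = 10 µM SAHA wells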
KLK7 zymogen act – activators of human kallikrein-7 zymogen; P49862; purified proKLK7, EDANS-DABCYL substrate fluorescence; 100% is mature enzyme control, 0% vehicle; activation, % at 7 µM; hit rate 0.9% among 370,000; AID 652039;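 active = activation above the mean of all tested compounds plus 3 SD, computed per campaign excluding outliers beyond control limits, cut at about 13% in these data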
Target sequence (P49862 whole entry, looked up): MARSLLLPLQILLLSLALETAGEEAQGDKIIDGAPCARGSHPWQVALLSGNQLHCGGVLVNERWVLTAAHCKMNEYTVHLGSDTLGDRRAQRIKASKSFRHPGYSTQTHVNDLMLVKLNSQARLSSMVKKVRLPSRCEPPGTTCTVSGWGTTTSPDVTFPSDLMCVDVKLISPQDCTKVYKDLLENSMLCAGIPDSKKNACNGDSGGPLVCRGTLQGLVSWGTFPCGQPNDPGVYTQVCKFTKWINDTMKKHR
SMARCA2 conf – confirmation of SMARCA2 (BRM) function activators | AID 652260 | MG213 cells, MMTV-luciferase with dexamethasone, luminescence, overnight; MG213 cells expressing E1A, Rb sequestered; DMSO wells 0%, reference activator 100% | activation, % at 9.1 µM | shares compounds with SMARCA2 activ | hit rate 30% among 3,500;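 active = activation above its plate's cutoff, the mean activation of tested wells plus 3 SD, cut at about 7.9% in these data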
GAL4-VP16 Luc – activates GAL4-VP16 luciferase, flagging SMARCA2 activator hits; shares compounds with SMARCA2 activ; HEK293 GAL4-VP16 pG5luc reporter, luciferase luminescence; scaled: DMSO wells 0%, SAHA wells 100%; activation, % at 9.1 µM; hit rate 41% among 3,500; AID 686939;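 active = activation above the solvent-only control well mean plus 3 SD, averaged across control plates, cut at about 5.2% in these data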
An asterisk follows results filed as active; x = no result shown.

SMILES	FAS TE block	SMARCA2 activ	GAA850 FXN act	KLK7 zymogen act	SMARCA2 conf	GAL4-VP16 Luc
O=[N+]([O-])c1ccc2nc(-c3ccccc3)oc2c1	22	2	2	0	x	x
O=C(/C=C/c1ccccc1Cl)NCCc1ccccc1	10	x	3	x	x	x
O=C(NC(=O)c1ccc(F)cc1)Nc1nc(-c2cccs2)cc(C(F)(F)F)n1	-2	8.4*	2	-1	-2	0
COCC(=O)N(C)c1nnc(-c2ccc([N+](=O)[O-])cc2)s1	11	-1	2	0	x	x
Nc1nc2sc3c(c2cc1C(=O)NCC(=O)O)CCCC3	-3	-1	0	-1	x	x
CC(COc1cc(F)cc(C#N)c1)CN1CCC(C(O)(c2ccccc2)c2ccccc2)CC1 (centres undefined)	x	-5	x	0	x	x
NC(=O)c1ccsc1NC(=O)c1coc2ccccc2c1=O	-7	9.0*	5	0	23*	8.9*
N#CC(=C1NC(=O)c2ccccc21)c1nc2ccccc2n1CCO	-1	20*	7	1	-13	18*
Oc1ccc(N=Cc2cc(Br)c(N3CCOCC3)o2)cc1	-9	-4	1	1	x	x
CCc1nnc2c3cnn(-c4ccccc4)c3ncn12	-2	5	3	0	x	x
CCNC(=O)c1cc2c(c(-c3cccc(-c4ccccc4F)c3)n1)[C@H](CCO)N(C(=O)CC)C2	-2	-1	x	1	x	x
COC(=O)C1=C(C)N(Cc2ccccc2)C(=O)N[C@H]1c1cccs1	-6	1	0	0	x	x
CC(C)(C)NC(=O)NCCc1ccccc1	-6	9.9*	4	0	10*	8.2*
COc1ccc(S(=O)(=O)NC(N)=NCCc2ccc(OC)c(OC)c2)cc1	x	10*	x	0	1	4
CN(C)c1ccc(/C=C(/C#N)C(=O)Nc2nc3c(s2)CCN(Cc2ccccc2)C3)cc1	-132	8.9*	3	0	-5	6.9*
COc1ccc(NS(=O)(=O)c2cccc(C(=O)NNC(=O)CNC(=O)c3ccc(C)cc3)c2)cc1	-5	0	1	0	x	x
Cc1ccc(NC(=O)c2cc([N+](=O)[O-])ccc2N2CCOCC2)cc1S(=O)(=O)N1CCOCC1	38	-2	-4	1	x	x
CCc1ccc(-n2nc3cc(C)c(N)cc3n2)cc1	13	11*	4	-40	5	13*
O=C(Cn1ncc(Cl)c(Cl)c1=O)c1ccc(Cl)cc1	14	20*	-10	0	-15	2
CC(=O)c1c(O)cc(C(C)C)n(-c2ccccc2)c1=O	-11	20*	-3	1	3	0
Cc1cccc(NC2=Nc3ccccc3N3C2=Nc2c(c(C)nn2-c2ccccc2)C3c2ccc(O)c(O)c2)c1 (centres undefined)	21	-6	2	-7	x	x
COC(=O)NNC(=O)C12CC3CC(CC(C3)C1)C2	-15	-3	-1	0	x	x
O=C1CN(c2ccccc2)C(=S)N1C(=O)c1ccc(Br)cc1	8	8.8*	5	0	7	16*
CCOc1ccc(NC(=O)Nc2cccc(C(=O)O)c2)cc1	-6	11*	4	0	7	9.3*
CN(C)c1ccc(C=Cc2ccnc3ccccc23)cc1N	0	-5	x	2	x	x
SMILES	FAS TE block	SMARCA2 activ	GAA850 FXN act	KLK7 zymogen act	SMARCA2 conf	GAL4-VP16 Luc
CC(=O)Nc1ccc(Sc2ccccc2C(=O)O)cc1	-4	-3	1	-1	x	x
COc1ccc(OCCOC(=O)CNC(=O)c2cccc(C)c2)cc1	-5	3	1	0	x	x
c1ccc2c(c1)Cc1cc3ccccc3nc1-2	4	8.8*	6	-1	13*	10*
O=C(COc1ccc(Cl)cc1Cl)Nc1ccccc1F	5	1	3	1	x	x
Cc1cccc(C(CC(=O)O)n2cccc2)c1 (centres undefined)	-6	0	2	0	x	x
O=C1CCC(C(=O)N2CCCCCC2)CN1Cc1cccc(C(F)(F)F)c1 (centres undefined)	-3	9.2*	0	1	0	-1
CC(C)(C)c1ccc(-c2nnc(SCC(=O)Nc3ccccc3-c3ccccc3)n2Cc2ccco2)cc1	x	-5	x	0	x	x
CC(=O)c1ccc(NC(=O)c2ccc([N+](=O)[O-])o2)cc1	0	9.4*	7	0	19*	4
Clc1cccc(NCc2nnc3n2CCCCC3)c1	-3	-2	1	0	x	x
Cc1cc(C(=O)N2CCC2(C)C(=O)NS(=O)(=O)c2cccc(Cl)c2)nn1C (centres undefined)	-10	8.1*	1	0	3	0
CC(=O)c1ccc(N2CCN(C(=S)NCCCN(C)C)CC2)cc1	-6	8.2*	2	0	0	3
CC1=C(C(=O)Nc2ccc(F)cc2)C(c2ccncc2)C2=C(CCCC2=O)N1 (centres undefined)	-7	-3	2	4	x	x
CS(=O)(=O)Nc1cccc(C2=NN(S(C)(=O)=O)C(c3ccc4c(c3)OCO4)C2)c1 (centres undefined)	0	9.1*	1	-1	6	7.1*
CC(=O)c1ccc(NC(=O)CSc2nccn2CCc2ccccc2)cc1	5	0	1	0	x	x
Cn1c(SCC(=O)N2c3ccccc3CCc3ccccc32)nnc1-c1ccc(O)cc1	-9	1	-3	1	x	x
CC(C)CCNC(=O)C(=O)Nc1ccccc1	-8	9.1*	7	0	6	7.2*
Cc1occc1C(=O)N/N=C/c1cnn(C)c1C	-7	8.8*	2	0	4	5
COc1ccc(CNC(=O)C(c2ccncc2)N(C(=O)Cc2cccs2)c2ccccc2C)cc1 (centres undefined)	0	-2	0	1	x	x
CCCOc1ccc(-c2cn3ccccc3n2)cc1	-3	8.2*	1	3	6	9.7*
Nn1c(SCC(=O)Nc2nccs2)nnc1-c1cc(-c2ccccc2)n[nH]1	x	9.6*	x	0	5	2
CC(Sc1nnc(N)s1)C(=O)Nc1nccs1 (centres undefined)	-5	-1	-1	0	x	x
CCC(C(=O)Nc1ccc2c(c1)OCCO2)n1nnc2ccccc2c1=O (centres undefined)	-2	8.7*	3	0	2	6.1*
CCN1CCc2c(sc(NC(=S)NC(=O)c3ccco3)c2C(N)=O)C1	-6	9.8*	2	4	0	3
COc1ccc(/C=C/C(=O)OCC(=O)N2CCCCCC2)cc1OC	-3	-3	1	4	x	x
COc1ccc(N(C(=O)c2ccco2)C(C(=O)NC2CCCC2)c2ccco2)cc1OC (centres undefined)	0	-1	-2	-1	x	x
CC1(C)Cc2c(C#N)c(NCCO)nc(-c3ccco3)c2CO1	-6	8.6*	4	7	0	2
